Results taken from PubChem BioAssay (NCATS).
Results filed as inconclusive are left out. A call without a number means that no potency is given here. Activity calls are given as the source filed them. Unless noted, the call rests on the fitted dose curve; in most records, active means well fitted curve in the direction sought with a large enough effect; inconclusive means small, poorly fitted or top-dose-only effect, or another doubt; inactive means no such curve, though single readings can be large; an effect the other way counts as inactive or inconclusive.

Tests used:
[1] = molecular target: Voltage-gated inwardly rectifying potassium channel KCNH2 (Homo sapiens) (UniProt Q12809); test: qHTS Assay for Small Molecule Inhibitors of the Human hERG Channel Activity (AID 588834); settings: U2OS BacMam hERG, FluxOR thallium flux fluorescence; series mostly up to 46.1 µM;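 further: lower thallium flux fluorescence means stronger hERG block; nearly all actives have a fitted effect of over 50% in size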
Voltage-gated inwardly rectifying potassium channel KCNH2 (Homo sapiens), sequence (Q12809 whole entry, looked up): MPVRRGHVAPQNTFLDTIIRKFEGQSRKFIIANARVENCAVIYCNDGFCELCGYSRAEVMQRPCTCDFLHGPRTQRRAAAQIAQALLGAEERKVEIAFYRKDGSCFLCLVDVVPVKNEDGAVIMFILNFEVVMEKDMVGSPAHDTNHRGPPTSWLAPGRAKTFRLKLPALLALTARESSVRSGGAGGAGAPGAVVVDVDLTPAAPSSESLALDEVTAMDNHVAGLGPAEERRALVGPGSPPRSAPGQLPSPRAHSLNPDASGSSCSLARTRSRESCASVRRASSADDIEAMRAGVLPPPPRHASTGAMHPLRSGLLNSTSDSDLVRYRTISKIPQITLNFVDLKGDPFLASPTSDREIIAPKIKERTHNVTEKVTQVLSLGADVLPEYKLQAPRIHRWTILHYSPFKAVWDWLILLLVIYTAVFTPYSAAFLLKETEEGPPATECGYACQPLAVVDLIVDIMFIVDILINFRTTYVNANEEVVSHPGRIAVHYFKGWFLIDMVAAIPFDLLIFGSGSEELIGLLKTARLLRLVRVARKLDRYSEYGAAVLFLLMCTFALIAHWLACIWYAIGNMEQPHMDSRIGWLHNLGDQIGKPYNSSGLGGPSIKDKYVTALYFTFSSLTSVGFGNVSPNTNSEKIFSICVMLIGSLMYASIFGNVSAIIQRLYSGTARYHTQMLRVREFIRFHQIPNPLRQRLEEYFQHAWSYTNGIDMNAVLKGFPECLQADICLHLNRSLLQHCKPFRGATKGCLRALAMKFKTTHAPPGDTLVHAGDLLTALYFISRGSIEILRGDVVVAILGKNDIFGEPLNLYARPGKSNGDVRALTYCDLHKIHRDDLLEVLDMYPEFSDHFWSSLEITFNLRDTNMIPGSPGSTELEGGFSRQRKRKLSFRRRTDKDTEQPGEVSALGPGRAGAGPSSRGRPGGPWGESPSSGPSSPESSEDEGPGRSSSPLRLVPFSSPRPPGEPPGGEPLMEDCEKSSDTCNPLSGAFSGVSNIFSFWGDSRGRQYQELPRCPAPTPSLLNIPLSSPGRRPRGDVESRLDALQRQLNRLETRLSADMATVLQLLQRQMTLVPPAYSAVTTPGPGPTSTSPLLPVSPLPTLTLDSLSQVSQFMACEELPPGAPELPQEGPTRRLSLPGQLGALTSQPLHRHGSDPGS
Summary of the method: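 U2OS cells transduced with hERG via BacMam (MOI ~100), plated 2000/well, loaded with FluxOR thallium dye, compound ~10 min, then stimulation buffer; fluorescence decrease read kinetically; AC50 from Hill fits.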

[2] = molecular target: Luciferin 4-monooxygenase (Photinus pyralis) (UniProt P08659); test: Biochemical firefly luciferase enzyme assay for NPC (AID 624030); further: nearly all actives have a fitted effect of over 70% in size; settings: purified P. pyralis luciferase, luminescence, 5 min; series mostly up to 58.6 µM
Luciferin 4-monooxygenase (Photinus pyralis), sequence (P08659 whole entry, looked up): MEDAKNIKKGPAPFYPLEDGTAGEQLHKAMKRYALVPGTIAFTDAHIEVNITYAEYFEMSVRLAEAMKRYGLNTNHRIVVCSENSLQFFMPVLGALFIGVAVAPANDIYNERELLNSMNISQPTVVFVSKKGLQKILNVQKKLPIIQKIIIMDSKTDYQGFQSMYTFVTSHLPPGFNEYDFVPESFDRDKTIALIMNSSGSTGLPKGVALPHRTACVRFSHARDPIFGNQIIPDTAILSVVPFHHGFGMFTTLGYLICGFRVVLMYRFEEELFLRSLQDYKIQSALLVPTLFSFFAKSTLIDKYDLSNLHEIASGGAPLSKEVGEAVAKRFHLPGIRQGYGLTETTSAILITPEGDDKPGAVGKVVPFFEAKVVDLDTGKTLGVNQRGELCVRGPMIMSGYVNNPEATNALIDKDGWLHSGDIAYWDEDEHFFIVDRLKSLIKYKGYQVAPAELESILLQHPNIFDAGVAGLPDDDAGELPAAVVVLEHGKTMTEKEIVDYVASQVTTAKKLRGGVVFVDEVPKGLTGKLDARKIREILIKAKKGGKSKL
Summary of the method: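 Purified P. pyralis luciferase at 10 nM in 50 mM Tris Acetate (final), luminescence read within 5 minutes of enzyme addition to compounds. Activity normalised to PTC124 versus DMSO; concentration-response curves classed by r2, magnitude and activity.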

[3] = S16 Schwann cell PMP22 intronic element firefly luciferase assay (AID 624032); settings: S16 rat Schwann cells, PMP22 element FLuc, 24 h; series mostly up to 57.5 µM; further: nearly all actives have a fitted effect of over 30% in size
Summary of the method: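 Rat S16 Schwann cells stably carrying firefly luciferase driven by a PMP22 intronic element, in 10% FBS, treated 24 h at 37 C. ONE-Glo luminescence normalized to PTC124 control and DMSO (0%); curves classed by r2, magnitude and activity.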

[4] = S16 Schwann cell PMP22 intronic element beta-lactamase assay (AID 624044; calls by dose curve; further: nearly all actives have a fitted effect of over 15% in size); settings: S16 rat Schwann cells, PMP22 element beta-lactamase FRET, 24 h; series mostly up to 38.3 µM
Summary of the method: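 Rat S16 Schwann cells with beta-Lac driven by a PMP22 intronic element, compound-treated 24 h at 37 °C. LiveBLAzer FRET B/G read: 460 nm normalized to potassium clavulanate vs DMSO; 535 nm FRET as viability; concentration-effect curves classified.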

[5] = S16 Schwann cell viability assay (CellTiter-Glo assay) (AID 624031); settings: S16 rat Schwann cells viability, 24 h; series mostly up to 57.5 µM; further: nearly all actives have a fitted effect of over 70% in size
Summary of the method: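 Counter-screen for cytotoxicity: parental S16 rat Schwann cells lacking the PMP22 reporters, treated 24 h with compound, viability from cellular ATP by CellTiter-Glo luminescence, normalized to DMSO (0%) and no-cell wells.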
Potency means the concentration at half of the fitted maximal effect.

Row | SMILES | Potency [1] | Potency [2] | Potency [3] | Potency [4] | Potency [5]
1 | CC(C)NCC(O)c1ccc2ccccc2c1 (stereo not given) | inactive | inactive | inactive | – | –
2 | C=CCN1CCc2nc(N)sc2CC1 | inactive | inactive | inactive | – | –
3 | O=C(CCN1CCN2CCCC2C1)N1c2ccccc2Sc2ccc(Cl)cc21 (stereo not given) | 15.8 µM (active) | inactive | inactive | inactive | –
4 | CC[C@H](c1ccc(O)cc1)[C@@H](CC)c1ccc(O)cc1 | inactive | inactive | – | inactive | inactive
5 | NCc1ccccc1Sc1ccccc1CO | inactive | inactive | inactive | inactive | –
6 | CCCCCCCCCCCCSCCOCCO | inactive | inactive | – | inactive | inactive
7 | COc1cc([C@H]2Oc3cc([C@H]4Oc5cc(O)cc(O)c5C(=O)[C@@H]4O)ccc3O[C@@H]2CO)ccc1O | inactive | inactive | – | inactive | inactive
8 | Oc1c(Cl)cc(Cl)c(Cl)c1Cc1c(O)c(Cl)cc(Cl)c1Cl | inactive | – | 1.61 µM (active) | – | inactive
9 | CO[C@]12C[C@@H](COC(=O)c3cncc(Br)c3)CN(C)[C@@H]1Cc1cn(C)c3cccc2c13 | 0.398 µM (active) | inactive | inactive | inactive | –
10 | O=C(Nc1ncc([N+](=O)[O-])s1)c1cccs1 | inactive | 3.61 µM (active) | inactive | inactive | –
11 | O=C(CN1CCN(Cc2ccc3c(c2)OCO3)CC1)N1c2ccccc2Sc2ccccc21 | 2.51 µM (active) | inactive | 12.8 µM (active) | inactive | –
12 | CN(C)CCC[C@@]1(c2ccc(F)cc2)OCc2cc(C#N)ccc21 | – | inactive | inactive | – | inactive
13 | CN1CCN(C2=Nc3ccccc3Sc3ccc(Cl)cc32)CC1 | 14.1 µM (active) | – | inactive | – | –
14 | C[N+]1(CC2COC(c3ccccc3)(C3CCCCC3)O2)CCCCC1 (stereo not given) | – | inactive | – | inactive | inactive
15 | CCCCCCCCCCCCOCCOCCOCCOCCOCCOCCOCCOCCOCCO | – | inactive | – | – | –
16 | CN1CCN(C2=Nc3cc(F)ccc3Cc3ccccc32)CC1 | – | inactive | inactive | inactive | inactive
17 | CC1=C(C(=O)O)N2C(=O)[C@@H](NC(=O)[C@H](N)c3ccccc3)[C@H]2SC1 | – | – | inactive | – | inactive
18 | Cc1cc2c(OCC(CNC(C)(C)C)OC(=O)c3ccccc3)cccc2[nH]1 (stereo not given) | – | inactive | 18.1 µM (active) | inactive | inactive
19 | Cc1cc(CC(=O)O)c(C)n1-c1ccc(Cl)cc1 | – | inactive | inactive | – | –
20 | Clc1cccc(C(c2ccc3nc[nH]c3c2)n2ccnc2)c1 (stereo not given) | – | inactive | inactive | inactive | inactive
21 | C[N+]1(C)CCC(=C(c2ccccc2)c2ccccc2)CC1 | – | inactive | inactive | – | inactive
22 | CN(C)CCN1C(=O)c2ccccc2N(C)c2ccccc21 | – | inactive | inactive | – | inactive
23 | O[C@@H](c1cc(C(F)(F)F)nc2c(C(F)(F)F)cccc12)[C@H]1CCCCN1 | – | inactive | 36.1 µM (active) | – | 28.7 µM (active)
24 | NC(=O)n1c(O)c(C(=O)c2cccs2)c2cc(Cl)ccc21 | inactive | – | – | inactive | –

Row | SMILES | Potency [1] | Potency [2] | Potency [3] | Potency [4] | Potency [5]
25 | C=C[C@H]1CN2CC[C@H]1C[C@H]2[C@H](O)c1ccnc2ccc(OC)cc12 | – | inactive | – | – | –
26 | CN1CCC[C@@H]1CCO[C@](C)(c1ccccc1)c1ccc(Cl)cc1 | – | inactive | inactive | – | –
27 | Oc1ccccc1C=NCc1ccccc1 | – | inactive | inactive | – | inactive
28 | CCCCC(CC)COC(=O)/C=C/c1ccc(OC)cc1 (stereo not given) | – | inactive | inactive | inactive | inactive
29 | CCN(CC)CCNC(=O)c1cc(Br)c(N)cc1OC | – | inactive | – | – | inactive
30 | CCNC(=O)/C=C/c1cccc(Br)c1 | inactive | – | inactive | – | –
31 | CCOC(=O)[C@@](C)(N)Cc1ccc(O)c(O)c1 | – | inactive | – | – | –
32 | OCCOCCN1CCN(C2=Nc3ccccc3Sc3ccccc32)CC1 | – | inactive | inactive | inactive | inactive
33 | CCOC(=O)c1c(N)sc2c1CCN(Cc1ccccc1)C2 | – | inactive | 36.1 µM (active) | – | inactive
34 | Cc1cc(-c2ccccc2)nnc1NCCN1CCOCC1 | – | – | inactive | inactive | inactive
35 | CN1CCc2cccc3c2[C@H]1Cc1ccc(O)c(O)c1-3 | – | – | 14.4 µM (active) | inactive | –
36 | FC(F)(F)C(F)(F)C(F)(F)C(F)(F)C(F)(F)C(F)(F)C(F)(F)C(F)(F)Br | – | inactive | inactive | inactive | inactive
37 | CCc1oc2ccccc2c1C(=O)c1cc(I)c(O)c(I)c1 | inactive | – | – | inactive | inactive
38 | CCCCCN=C(N)N/N=C/c1c[nH]c2ccc(OC)cc12 | – | inactive | inactive | inactive | inactive
39 | N/C(=N\N=C\c1ccc(Cl)cc1)N/N=C/c1ccc(Cl)cc1 | 3.55 µM (active) | – | inactive | inactive | inactive
40 | CN1CCN(CCC(=O)N2c3ccccc3Sc3ccc(C(F)(F)F)cc32)CC1 | – | inactive | inactive | inactive | –
41 | Cc1ccc(O)c([C@H](CCN(C(C)C)C(C)C)c2ccccc2)c1 | – | inactive | inactive | inactive | inactive
42 | O=C(O)C1(C(=O)O)CCC1.[NH2-].[NH2-].[Pt+2] | inactive | – | inactive | inactive | inactive
43 | CCC1Nc2cc(Cl)c(S(N)(=O)=O)cc2S(=O)(=O)N1 (stereo not given) | – | inactive | inactive | – | –
44 | CNCCc1ccccn1 | – | inactive | inactive | – | inactive
45 | O=C(CCCN1CC=C(n2c(=O)[nH]c3ccccc32)CC1)c1ccc(F)cc1 | – | inactive | inactive | – | inactive
46 | CC(C)=CCOc1ccc(/C=C/C(=O)c2ccc(OCC=C(C)C)cc2OCC(=O)O)cc1 | inactive | – | – | inactive | inactive
47 | CCN(CC)CCNc1ccc(CO)c2sc3ccccc3c(=O)c12 | – | inactive | 1.61 µM (active) | 11.2 µM (active) | inactive
